# Experimental data reported in PubChem BioAssay (EPA / NIEHS).
# Where “and” joins values, the source holds several entries; their conditions need not be identical. Equal values may be shown once. A structure can be active in one record and inactive in another. Calls of active or inactive are those of the source. How the source made its calls: active means hit-call score of the fitted dose curve at least 0.9, where 1 is the maximum; inactive means score below 0.9.
# Key:
# [1] = target: Transcription factor E2F1 (Homo sapiens) (UniProt Q01094); test: ATG_E2F_CIS: Attagene CIS-FACTORIAL HepG2 Assay for human E2F Transcription Factor 1 (AID 2282935); conditions: HepG2 Attagene cis-reporter, E2F reporter RNA transcripts; actives raise or lower the signal
# Transcription factor E2F1 (Homo sapiens), sequence (Q01094 whole entry, looked up): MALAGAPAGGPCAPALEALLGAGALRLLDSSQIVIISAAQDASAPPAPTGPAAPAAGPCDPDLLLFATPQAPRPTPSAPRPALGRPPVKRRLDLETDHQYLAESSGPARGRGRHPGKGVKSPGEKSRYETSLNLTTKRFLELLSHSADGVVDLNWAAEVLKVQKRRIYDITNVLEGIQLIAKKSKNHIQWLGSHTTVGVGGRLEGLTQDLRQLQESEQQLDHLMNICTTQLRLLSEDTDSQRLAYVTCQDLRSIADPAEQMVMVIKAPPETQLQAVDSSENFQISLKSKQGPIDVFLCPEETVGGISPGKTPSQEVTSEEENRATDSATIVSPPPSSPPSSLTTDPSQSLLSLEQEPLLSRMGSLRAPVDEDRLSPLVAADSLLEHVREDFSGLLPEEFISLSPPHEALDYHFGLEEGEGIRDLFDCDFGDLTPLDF
# Summary of the method: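 Gain or loss of reporter transcript, fitted against DMSO, reflects E2F1-driven transcription. Transiently transfected HepG2 dosed 24 h before RNA isolation. Quantified by fluorescent RT-PCR products separated by capillary electrophoresis.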
# [2] = ATG_E_Box_CIS: Attagene CIS-FACTORIAL HepG2 Assay for human Enhancer Box (E-box) (AID 2282936); conditions: HepG2 E-box cis-reporter transcription, actives raise or lower the signal
# Summary of the method: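 E-box-driven reporter transcripts measured in transiently transfected HepG2 after 24 h exposure: RNA reverse-transcribed, PCR-amplified, fluorescently labelled, digested and resolved by capillary electrophoresis. Gain or loss relative to DMSO.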
# [3] = ATG_M_61_CIS: Attagene CIS-FACTORIAL HepG2 Assay for M61 Transcription Factor (Internal Marker) (AID 2282937); conditions: HepG2 Attagene CIS-FACTORIAL M61 internal marker reporter; actives raise or lower the signal
# Summary of the method: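 This endpoint serves as an internal background control within a multiplexed HepG2 cis-reporter panel. Cells are exposed for 24 h; reporter mRNA is amplified, fluorescently labelled and sized by capillary electrophoresis, with DMSO as negative control.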
# [4] = ATG_EGR_CIS: Attagene CIS-FACTORIAL HepG2 Assay for human Early Growth Response 1 (EGR1) (AID 2282938); conditions: HepG2 Attagene CIS-FACTORIAL EGR reporter mRNA; actives raise or lower the signal
# Summary of the method: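 HepG2, transient MRTU transfection (cis promoters), 24 h compound. RNA → RT (oligo-dT) → PCR → 6-FAM labelling → HpaI cut → CE fluorescence. Bidirectional fit, DMSO baseline.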
# [5] = ATG_ERE_CIS: Attagene CIS-FACTORIAL HepG2 Assay for Estrogen Response Element (ERE) (AID 2282940); conditions: HepG2 ERE cis-reporter, Attagene RNA transcript; actives raise or lower the signal
# Summary of the method: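 Transient MRTU transfection of human HepG2; cis-element promoters; 24 h dosing; total RNA → RT (oligo dT) → PCR → 6-FAM primer extension → HpaI digest → CE fluorescence. Bidirectional fit, DMSO baseline.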
# [6] = ATG_Ets_CIS: Attagene CIS-FACTORIAL HepG2 Assay for human Erythroblast Transformation Specific (ETS) (AID 2282941); conditions: HepG2 ETS cis-reporter transcription, actives raise or lower the signal
# Summary of the method: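 Cis-regulated reporter mRNA induction in HepG2 (transient transfection), 24 h exposure, RT-PCR plus capillary electrophoresis detection; DMSO serves as negative control and baseline.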
# [7] = target: Hepatocyte nuclear factor 3-beta (Homo sapiens) (UniProt Q9Y261); test: ATG_FoxA2_CIS: Attagene CIS-FACTORIAL HepG2 Assay for human Forkhead box A2 (FOXA2) (AID 2282942); conditions: HepG2 cis-reporter transcription factor activity, 24 h; actives raise or lower the signal
# Hepatocyte nuclear factor 3-beta (Homo sapiens), sequence (Q9Y261 whole entry, looked up): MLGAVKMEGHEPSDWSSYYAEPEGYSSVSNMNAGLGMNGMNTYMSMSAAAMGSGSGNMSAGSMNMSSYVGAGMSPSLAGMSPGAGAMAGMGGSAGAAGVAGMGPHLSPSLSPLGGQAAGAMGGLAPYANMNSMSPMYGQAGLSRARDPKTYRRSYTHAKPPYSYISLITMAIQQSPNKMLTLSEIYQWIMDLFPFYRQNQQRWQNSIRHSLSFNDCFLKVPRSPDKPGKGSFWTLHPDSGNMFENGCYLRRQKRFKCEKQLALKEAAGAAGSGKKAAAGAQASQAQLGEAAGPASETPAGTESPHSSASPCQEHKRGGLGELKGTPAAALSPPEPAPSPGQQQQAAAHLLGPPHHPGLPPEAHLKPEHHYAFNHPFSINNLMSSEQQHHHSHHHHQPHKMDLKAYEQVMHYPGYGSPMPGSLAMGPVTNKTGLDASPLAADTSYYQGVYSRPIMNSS
# Summary of the method: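 Cells: HepG2, transient multiplex reporter transfection. Exposure 24 h. Detection: reporter-specific RT-PCR, fluorescent labelling, restriction digest, capillary electrophoresis. Analysis: bidirectional curve fit, DMSO as negative control.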
# [8] = ATG_FoxO_CIS: Attagene CIS-FACTORIAL HepG2 Assay for human Forkhead box O (FoxO) (AID 2282943); conditions: HepG2 Attagene cis-reporter, FoxO element, mRNA; actives raise or lower the signal
# Summary of the method: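 Endogenous transcription factor activity read from multiplexed cis-promoter reporter transcripts in transiently transfected HepG2, 24 h after dosing. Reporter RNA measured via RT-PCR plus capillary electrophoresis of FAM-labeled products; gain or loss relative to DMSO.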
# [9] = ATG_GATA_CIS: Attagene CIS-FACTORIAL HepG2 Assay for human GATA Binding Protein (AID 2282944); conditions: HepG2 GATA cis-element reporter, Attagene multiplex mRNA; actives raise or lower the signal
# Summary of the method: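 Transient MRTU transfection, HepG2, 24 h compound exposure. Total RNA → oligo(dT) RT → PCR → 6-FAM primer extension → HpaI cut → CE. Bidirectional fit vs DMSO.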
# [10] = ATG_M_19_CIS: Attagene CIS-FACTORIAL HepG2 Assay for M19 Transcription Factor (Internal Marker) (AID 2282939); conditions: HepG2 Attagene CIS-FACTORIAL M19 internal marker reporter; actives raise or lower the signal
# Summary of the method: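 Transfect HepG2 with MRTU reporter library → dose chemical, 24 h → isolate total RNA, reverse-transcribe with oligo(dT) → PCR, 6-FAM label, HpaI cut (2 h, 37 C) → capillary electrophoresis. Bidirectional fit vs DMSO.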
SMILES,outcome [1],AC50 [2],outcome [2],outcome [3],AC50 [4],outcome [4],outcome [5],outcome [6],outcome [7],outcome [8],outcome [9],outcome [10],AC50 [6],AC50 [7],AC50 [8],AC50 [9],AC50 [5],AC50 [1],AC50 [3]
O=C1OC2(c3ccccc31)c1cc(Br)c(O)c(Br)c1Oc1c2cc(Br)c(O)c1Br,inactive,62.7 µM (active),inactive,inactive,62.3 µM (active),inactive,inactive,inactive,inactive,inactive,inactive,,,,,,,,
c1ccc2c(c1)ccc1ccccc12,inactive,,inactive,inactive,,inactive,inactive,inactive,inactive,inactive,inactive,inactive,,,,,,,
O=C(O)Cc1cc(I)c(Oc2cc(I)c(O)c(I)c2)c(I)c1,inactive,113 µM (active),inactive,inactive,22.5 µM (active) and 36.5 µM (active),,inactive,inactive,inactive,inactive,inactive,,38.1 µM (active),83.7 µM (active),46.7 µM (active),115 µM (active),,,
ClC1=C(Cl)C(Cl)(Cl)C(Cl)=C1Cl,inactive,6.36 µM (active),inactive,inactive,17.8 µM (active) and 6.6 µM (active),,inactive,,inactive,inactive,inactive,inactive,17.7 µM (active) and 16.2 µM (active),,16.1 µM (active),,,,
CC(C)(C)c1cc(C(C)(C)C)c(O)c(C(C)(C)C)c1,inactive,,inactive,inactive,,inactive,inactive,inactive,inactive,inactive,inactive,inactive,,,,,,,
CC(C)(C)c1ccc(O)c(C(C)(C)C)c1,inactive,,inactive,inactive,,inactive,inactive,inactive,inactive,inactive,inactive,inactive,,,,,,,
Cc1oc(-c2ccccc2)nc1CCOc1ccc(C[C@H](Nc2ccccc2C(=O)c2ccccc2)C(=O)O)cc1,inactive,,inactive,inactive,17.1 µM (active),,,inactive,inactive,inactive,inactive,inactive,,,,,0.523 nM (active),,
CCN(CC)CCNc1ccc(CNC=O)c2sc3ccc(OC)cc3c(=O)c12,inactive,,inactive,inactive,,inactive,,,inactive,inactive,inactive,inactive,1.42 µM (active),,,,722 nM (active),,
CCC(=C(c1ccc(O)cc1)c1ccc(OCCN(C)C)cc1)c1ccccc1,inactive,9.17 µM (active) and 7.1 µM (active) and 3.43 µM (active),inactive,inactive,9.87 µM (active) and 10.8 µM (active),inactive,inactive,inactive,inactive,inactive,inactive,,,,,10.5 µM (active),,10.8 µM (active),11.7 µM (active)
CCCCCCCCCCCCCC[N+](C)(C)C,inactive,,inactive,inactive,11.1 µM (active),inactive,inactive,inactive,inactive,inactive,inactive,,,,,,,,
CN(C)C=O,inactive,,inactive,inactive,,inactive,inactive,inactive,inactive,inactive,inactive,inactive,,,,,,,
COc1cc(CCC(=O)CC(=O)CCc2ccc(O)c(OC)c2)ccc1O,inactive,,inactive,inactive,,inactive,inactive,inactive,inactive,inactive,inactive,inactive,,,,,,,
OCCC(F)(F)C(F)(F)C(F)(F)C(F)(F)C(F)(F)C(F)(F)C(F)(F)C(F)(F)F,inactive,261 µM (active),inactive,inactive,26.5 µM (active) and 150 µM (active),,,,,inactive,inactive,inactive,50.7 µM (active) and 150 µM (active),51.9 µM (active) and 235 µM (active),,,9.11 µM (active) and 8.41 µM (active),,
CCCCCCCC(=O)O,inactive,,inactive,inactive,,inactive,inactive,inactive,inactive,inactive,inactive,inactive,,,,,,,
COC(=O)CCCCC(=O)OC,inactive,,inactive,inactive,,inactive,inactive,inactive,inactive,inactive,inactive,inactive,,,,,,,
c1ccc2c(c1)Cc1ccccc1-2,inactive,,inactive,inactive,,inactive,,inactive,inactive,inactive,inactive,inactive,,,,,100000 nM (active),,
